Experimental data as given in PubChem BioAssay.
The source made the active and inactive calls.

Assays:
[1] = A549 cell viability effects, profiling panel, calcein-AM fluorescence, 48 h, basal (AID 1162); conditions: higher = more signal
[2] = adipocyte viability effects, profiling panel, cell-based, 3T3-L1 adipocytes, calcein-AM fluorescence, 48 h, basal (AID 1163); conditions: 3T3-L1 adipocytes viability, higher = more signal
[3] = HepG2 cell viability effects, profiling panel, calcein-AM fluorescence, 48 h, basal (AID 1164); conditions: higher = more signal
[4] = MM1S cell viability effects, profiling panel, calcein-AM fluorescence, 48 h, basal (AID 1165); conditions: higher = more signal;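 further: viability of MM1S multiple myeloma cells under basal unstimulated conditions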
[5] = basal RPMI8226 viability, no added stimulus, profiling panel, cell-based, calcein-AM fluorescence, 48 h, PK04 Diversity Set (AID 1166); conditions: RPMI8226 myeloma viability, higher = more signal;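 further: cells grown under basal conditions without added stimulus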
[6] = basal HepG2 mitochondrial membrane potential changes, profiling panel, cell-based, JC-1 fluorescence, 24 h, 100 nL compound (AID 1167); conditions: higher = more signal
[7] = basal 3T3-L1 adipocyte mitochondrial potential changes, profiling panel, cell-based, JC-1 fluorescence, 3T3-L1 adipocytes, 24 h, 100 nL compound (AID 1168); conditions: JC-1 mitochondrial fluorescence, higher = more signal, called active from +8 up or from −8 down
[8] = basal RPMI8226 mitochondrial membrane potential changes, profiling panel, cell-based, JC-1 fluorescence, 24 h, 100 nL compound (AID 1169); conditions: RPMI8226 myeloma, JC-1 mitochondrial potential fluorescence, higher = more signal
[9] = basal MM1S mitochondrial membrane potential changes, profiling panel, cell-based, JC-1 fluorescence, 24 h, 100 nL compound (AID 1170); conditions: higher = more signal
[10] = A549 lung cancer cell viability effects, profiling panel, resazurin fluorescence, 24 h, PK04 Diversity Set (AID 1171); conditions: higher = more signal, called active from +8 up or from −8 down
Further: test concentration not given here.

Structure (SMILES) | z-score [1] | z-score [2] | z-score [3] | z-score [4] | z-score [5] | z-score [6] | z-score [7] | z-score [8] | z-score [9] | z-score [10]
COc1ccc(C(=O)Nc2ccc(CN3C(=O)[C@]4(O[C@H](CCO)[C@@H]([Si](C)(C)c5ccc(OC)cc5)[C@@H]4C)c4ccccc43)cc2)cc1 | -3.8 | -0.0656 | -4.64 | -2.62 | -4.35 | -2.72 | 1.36 (inactive) | -1.06 | -2.28 | -3.79 (inactive)
COC(=O)C[C@H]1O[C@]2(C(=O)N(C)c3ccccc32)[C@@H](C)[C@@H]1[Si](C)(C)F | 0.0967 | 0.587 | 1.21 | 0.0544 | -0.804 | 0.65 | -0.125 (inactive) | 0.452 | 0.632 | 2.22 (inactive)
CC(=O)NCCCC[C@@H]1NC(=O)[C@H]2C[C@@H](C(=O)NCCCCCCNC(=O)CS)[C@@H](c3ccc(O)cc3)N2C1=O | -0.224 | 0.726 | -1.28 | -0.197 | 0.0535 | -1.33 | 0.184 (inactive) | -0.0883 | -0.213 | -0.689 (inactive)
C=C(C)[C@@H]1CC=C(C(O)C2C=CC3C(=O)N(c4ccccc4)C(=O)C3N2Nc2ccccc2)CC1 (stereo not given in full) | 1.62 | -0.63 | 1.16 | -0.646 | -1.05 | -1.95 | -0.27 (inactive) | -0.45 | -0.31 | 0.296 (inactive)
CCCCC(CC)C(O)C1C=CC2C(=O)N(Cc3ccccc3)C(=O)C2N1n1cnnc1 (stereo not given) | -0.682 | -0.498 | -0.391 | -0.165 | -0.208 | -0.522 | -1.48 (inactive) | 0.447 | 0.533 | -0.56 (inactive)
C=CCOC(=O)[C@H]1[C@@H]2C(=O)O[C@@H](c3ccccc3)[C@@H](c3ccccc3)N2[C@@H](c2ccc(OCCOC(=O)[C@H]3C[C@H]4C(=O)N[C@@H](CCCC[N+](C)(C)C)C(=O)N4[C@H]3c3ccc(O)cc3)cc2)[C@]12C(=O)Nc1ccc(I)cc12 | 0.191 | -0.113 | 0.837 | -0.233 | -0.661 | 0.239 | -0.672 (inactive) | 0.0674 | 0.17 | -0.0807 (inactive)
CCCC[C@@H]1C[C@H]1[C@@H](NC(=O)c1cccs1)c1ccc(-c2ccccc2)cc1 | -0.997 | -0.537 | -0.0352 | -0.802 | -0.38 | 0.565 | -1.56 (inactive) | -0.233 | -0.815 | 1.71 (inactive)
O=C1O[C@H](c2ccccc2)[C@H](c2ccccc2)N2[C@H]1[C@@H](C(=O)N1CCCCCCC1)[C@]1(C(=O)Nc3ccc(C#CC4=CCCCC4)cc31)[C@H]2c1ccc(OCCO)cc1 | -0.733 | 1.67 | -0.103 | -0.0425 | -1.4 | -1.68 | -5.35 (inactive) | -1.02 | -0.729 | -0.0973 (inactive)
C=CCC(OC(C)=O)[C@@H]1[C@@H](N(Cc2ccc(-c3ccccc3)cc2)C(=O)Cc2ccc(OC)cc2)c2cc(OCCCO)ccc2N1C(=O)Cc1ccc2ccccc2c1 (stereo not given in full) | 0.247 | 0.358 | 0.71 | -0.391 | -0.252 | 1.25 | -1.73 (inactive) | 0.158 | 0.338 | -0.599 (inactive)
CN1C(=O)C2C=CC(C(O)c3ccccc3)N(N(c3ccccc3)c3ccccc3)C2C1=O (stereo not given) | -0.948 | -0.669 | -0.373 | 0.0913 | -0.383 | -0.885 | -0.791 (inactive) | 0.538 | 0.102 | -0.166 (inactive)
COc1cccc(-c2cccc(=O)o2)c1 | -1.06 | -0.458 | -0.834 | 0.192 | -1.87 | -1.27 | 0.236 (inactive) | 0.812 | 0.0881 | 0.563 (inactive)
COC(=O)C(CC#Cc1ccc2c(c1)[C@]1(C(=O)N2)[C@H](C(=O)Nc2nc3ccccc3s2)[C@H]2C(=O)O[C@H](c3ccccc3)[C@H](c3ccccc3)N2[C@@H]1c1ccccc1OCCO)C(=O)OC | -0.231 | 0.728 | 0.0091 | -0.426 | -2.6 | -2.7 | -0.502 (inactive) | -1.17 | -1.63 | -0.367 (inactive)
[N-]=[N+]=Nc1ccccc1[C@@H]1OC(c2ccc(OCCCO)cc2)=N[C@]1(CCS(=O)(=O)c1ccccc1)C(N)=O | -0.811 | -0.267 | -0.554 | -0.648 | 0.0806 | -2.73 | -1.91 (inactive) | -0.0842 | -0.305 | 0.404 (inactive)
CCCC[C@H]1OB(O)C[C@H]2C1=C(COC)C[C@H]1C(=O)N(C)C(=O)[C@H]12 | -0.0959 | -0.671 | -0.653 | -1.34 | -0.744 | -1.27 | 0.0166 (inactive) | -0.528 | -0.355 | -0.531 (inactive)
COC(=O)[C@@]1(Cc2ccccc2)[C@H]2c3cc(C(=O)N4CCCC4)n(Cc4ccc(S(C)(=O)=O)cc4)c3C[C@H]2CN1C(=O)c1ccccc1 | -0.235 | 0.949 | -0.838 | -1.09 | -1.68 | 2.43 | -1.62 (inactive) | 0.148 | -0.659 | 0.142 (inactive)
C[C@@]1([C@@H](NC(=O)c2ccc(-c3ccccc3)cc2)c2ccc(Cl)cc2)C[C@H]1C1CCCCC1 | -1.18 | -0.52 | -0.934 | -3.43 | -4.76 | -2.21 | -1.07 (inactive) | -0.902 | -2.73 | 0.602 (inactive)

Structure (SMILES) | z-score [1] | z-score [2] | z-score [3] | z-score [4] | z-score [5] | z-score [6] | z-score [7] | z-score [8] | z-score [9] | z-score [10]
COCCCNC(=O)[C@@H]1c2ccccc2C(=O)N(Cc2ccccc2Cl)[C@H]1c1ccc(CO)cc1 | 0.897 | -0.137 | 1.84 | 0.448 | 1.28 | 2.87 | 0.385 (inactive) | -0.21 | 0.418 | -0.028 (inactive)
CC(CO)N1C(=O)[C@@H]2C3C(=O)OCCC/C=C\[C@H]3OC23C=CCN(C(C)(C)C)C(=O)[C@@H]13 (stereo not given in full) | -0.241 | -0.557 | 0.775 | 1.41 | 0.995 | 0.285 | 0.521 (inactive) | -0.458 | -1.26 | -0.717 (inactive)
COc1ccc(CCNC(=O)[C@@]2(Sc3ccc(C)cc3)CC(=O)N(C(C)C)[C@@H]2c2ccc(CO)cc2I)cc1 | 1.68 | 0.345 | 0.0217 | -3.07 | -2.32 | 0.529 | -0.139 (inactive) | -0.686 | -0.942 | -0.192 (inactive)
COC(=O)[C@@]1(Cc2ccccc2)N=C(c2ccc(OCCCO)cc2)O[C@H]1c1ccccc1 | -1.98 | 0.598 | -1.69 | -3.6 | -3.94 | -2.02 | 0.294 (inactive) | -1.1 | -0.354 | -2.02 (inactive)
COC(=O)[C@@]1(Cc2ccc(OC)cc2)[C@@H]2C(=CC(=O)[C@H]2CC(=O)C(=O)N2CCCC2)CN1C(=O)c1ccccc1 | -0.0504 | -0.386 | -0.167 | -0.565 | -1.17 | 0.718 | -0.407 (inactive) | -0.356 | -1.69 | 0.408 (inactive)
C=C[C@H](C)[C@@H](OC(=O)Nc1ccc(OC)cc1)c1ccc(O)c2ccccc12 | -1.17 | 0.323 | -1.54 | -2.78 | -4.12 | -3.42 | -1.19 (inactive) | -1.01 | -1.94 | -1.12 (inactive)
C=CC1(C(=O)OC)CC=C(C(=O)OC)CC1 (stereo not given) | 0.211 | 0.0237 | -0.287 | 0.835 | -0.0765 | 1.27 | 0.562 (inactive) | -0.093 | -1.42 | 0.45 (inactive)
Cc1ccc(N2C(=O)c3ccccc3[C@@H](C(=O)NC3CC3)[C@@H]2c2ccc(CO)cc2)nc1 | -0.684 | 0.516 | -0.774 | 0.0291 | -2.27 | -0.0756 | -0.289 (inactive) | 0.755 | -0.446 | 0.771 (inactive)
COc1cc2c(cc1OC)CN(C(=O)[C@@H]1[C@H]3C(=O)O[C@H](c4ccccc4)[C@H](c4ccccc4)N3[C@H](c3ccc(O)cc3)[C@@]13C(=O)Nc1ccccc13)CC2 | 1.62 | 1.45 | 1.01 | 0.0197 | -1.62 | -0.574 | 0.382 (inactive) | -1.08 | -0.404 | 1.6 (inactive)
CC(C)OC(=O)C=C1C[C@@H](c2ccccn2)O[C@@H](c2ccccn2)O1 | -0.564 | -0.631 | -0.217 | 0.667 | -1.14 | -0.894 | -0.341 (inactive) | 0.65 | -0.816 | 0.118 (inactive)
CN1C(=O)C2C=CC(C(O)C#Cc3ccccc3)N(N3CCCCC3)C2C1=O (stereo not given) | -0.388 | -0.382 | -0.149 | 0.241 | 0.609 | -0.242 | 0.567 (inactive) | 0.382 | -0.547 | -0.913 (inactive)
CCOC(=O)C[C@H]1[C@H](OC(=O)c2ccc(C(=O)c3ccccc3)cc2)[C@@H](NC(=O)c2ccc3ccccc3c2)c2cc(OCCCO)ccc2N1C(=O)Cc1ccc(OC)cc1 | -0.0783 | 0.539 | 0.294 | 0.655 | 0.39 | 1.32 | -0.808 (inactive) | -0.716 | -0.51 | 0.0571 (inactive)
CCOC(=O)C[C@H]1[C@H](OC(=O)c2ccc(C(=O)c3ccccc3)cc2)[C@@H](NC(=O)c2ccc3ccccc3n2)c2cc(OCCCO)ccc2N1C(=O)c1ccccc1 | -0.851 | 0.824 | 0.376 | -0.67 | -0.705 | 1.11 | -0.966 (inactive) | 0.484 | -0.318 | 0.154 (inactive)
CCOC(=O)[C@H]1C/C=C/C[C@H](C(=O)OCC)C(=O)O[C@H]2[C@@H](OC)O[C@H](CO)[C@@H](OC(=O)c3c(OC)cccc3OC)[C@@H]2OC1=O | -4.24 | 0.125 | -4.96 | -3.3 | -4.09 | -3.48 | 0.154 (inactive) | -0.999 | -1.96 | -4.38 (inactive)
C=C(/C(=C/C[C@H](OC(C)=O)c1ccc(CO)o1)c1cc(C(=O)OC)ccc1OC)C(C)C | -0.431 | 1.4 | -0.812 | -2.37 | -2.03 | 0.256 | 1.13 (inactive) | 0.104 | -0.227 | -0.369 (inactive)
